Test results from PubChem BioAssay (NCATS).
Where “and” joins values, the source holds several entries; their conditions need not be identical. Equal entries are not always repeated. Inconclusive results are not listed. Calls of active or inactive are those of the source. Calls follow the shape of the dose curve; as a rule, active = well fitted curve in the direction sought with a large enough effect; inconclusive = small, poorly fitted or top-dose-only effect, or another doubt; inactive = no such curve, though single readings can be large or run the other way.

Assay: qHTS Assay for Identifying Gametocytocidal Compounds (AID 743244);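 as to max response: actives lower the fluorescent signal which means gametocytes are killed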
Settings: P. falciparum 3D7 stage III-V gametocytes, alamarBlue, 72 h; max response: hits give low values
Text: Malaria cases and deaths have dropped 50% in 29 countries since 2000 due to the combined effects of long-lasting insecticidal bednets, indoor residual spraying, and artemisinin-based combination therapies (ACTs). This success has raised hopes for malaria eradication and consequently stimulated interest in developing new reagents that block gametocyte transmission such as novel and safe gametocytocidal drugs. However, previous drug development efforts have focused primarily on the asexual parasites that cause symptoms, but not malaria transmission. Consequently, patients can remain infectious for weeks after the clearance of asexual parasites and clinical symptoms. To be transmitted from person to person via a mosquito, the parasites must switch from asexual to sexual development and produce male and female gametocytes. Malaria gametocytes consist of five stages (I, II, III, IV and V). The late stage gametocytes (III, IV and V) are difficult to be cultured in vitro and the long lifespan of mature gametocytes allows them being transmitted from host to mosquitoes unless they are completely eliminated by gametocytocidal agents. To identify gametocytocidal compounds which are capable of killing late stage P. falciparum gametocytes, a high throughput gametocyte viability assay was employed. This assay uses oxidoreduction indicator, alamarBlue, as a general measure of metabolic activity of gametocytes. Within live cells, the nonfluorescent resazurin is reduced to resorufin, a bright red fluorescence dye. Fluorescence decreases upon treatment of gametocytocidal compounds. P. falciparum gametocyte (3D7 strain) was used in this study.
The 1536-well gametocycidal viability assay was based on the previous method of Tanaka et al. Stage III-V gametocytes were tested against three compound libraries, including 4265 compounds from NCGC pharmaceutical collection, 400 from Malaria Box library, and 550 from an internal collection of kinase inhibitors. Briefly, 2.5 ul/well incomplete medium was dispensed into each well of 1,536-well plates using the Multidrop Combi followed by 23 nl compound transferring using the NX-TR Pintool (WAKO Scientific Solutions, San Diego, CA). Then, 2.5 ul/well of gametocytes was dispensed with a seeding density of 20,000 cells/well using the Multidrop Combi. The assay plates were incubated for 72 h at 37C with 5% CO2. After addition of 5 ul/well of 2X AlamarBlue dye (Life Technologies, cat. no. DAL1100), the plates were incubated for 24 h at 37C with 5% CO2 and then were read in a fluorescence detection mode (Ex = 525 nm, Em = 598 nm) on a ViewLux plate reader (PerkinElmer).
% is scaled to controls: 0 for no effect and ±100 for the full control effect; potency is read from the fitted curve at half-maximal effect.

Compound	Potency	max response
C1CCC(C(CC2CCCCN2)C2CCCCC2)CC1 (stereo not given)	10 µM (active)	–
Cn1c(=O)c2c(ncn2CC(O)CO)n(C)c1=O (stereo not given)	–	-1.9% (inactive)
N[C@@H](Cc1ccc(O)c(O)c1)C(=O)O	–	20.2% (inactive)
CNC1CCCN(c2c(F)cc3c(=O)c(C(=O)O)cn(C4CC4)c3c2OC)C1 (stereo not given)	–	-8.7% (inactive)
CC(C)(Sc1cc(C(C)(C)C)c(O)c(C(C)(C)C)c1)Sc1cc(C(C)(C)C)c(O)c(C(C)(C)C)c1	–	-1.03% (inactive)
CCCCS(=N)(=O)CCC(N)C(=O)O (stereo not given)	–	-16.7% (inactive)
CCN[C@H]1C[C@H](C)S(=O)(=O)c2sc(S(N)(=O)=O)cc21	–	4.01% (inactive)
Cc1cccc(Nc2ccncc2S(=O)(=O)NC(=O)NC(C)C)c1	–	-10.6% (inactive)
CCC(=O)O[C@]1(C(=O)SCF)[C@H](C)C[C@H]2[C@@H]3C[C@H](F)C4=CC(=O)C=C[C@]4(C)[C@@]3(F)[C@@H](O)C[C@@]21C	–	-5% (inactive)
COc1cc2c(Nc3ccc(Br)cc3F)ncnc2cc1OCC1CCN(C)CC1	9.35 µM (active) and 5.62 µM (active)	–
CC(C)(C)C(=O)OCOP(=O)(COCCn1cnc2c(N)ncnc21)OCOC(=O)C(C)(C)C	–	4.48% (inactive)
COc1ccc(C(=O)CC(=O)c2ccc(C(C)(C)C)cc2)cc1	–	7.37% (inactive)
CC1=CC(=O)c2ccccc2C1=O	12.6 µM (active)	–
Oc1c(Cl)cc(Cl)c2cccnc12	7.08 µM (active)	–
Cc1nnc(NS(=O)(=O)c2ccc(N)cc2)s1	–	-4.6% (inactive)
Cc1onc(-c2ccccc2Cl)c1C(=O)N[C@@H]1C(=O)N2[C@@H]1SC(C)(C)[C@@H]2C(=O)O	–	-11.3% (inactive)
CC(N)C12CC3CC(CC(C3)C1)C2 (stereo not given)	–	26.1% (inactive)
COc1ccc2c(c1)c(CC(=O)OCC(=O)O)c(C)n2C(=O)c1ccc(Cl)cc1	–	-13.1% (inactive)
Cc1cc(NS(=O)(=O)c2ccc(N)cc2)no1	–	-4.78% (inactive)
CCn1cc(C(=O)O)c(=O)c2cc(F)c(N3CCNCC3)nc21	–	0.203% (inactive)

Compound	Potency	max response
NC1(c2ccc(-c3nc4ccn5c(=O)[nH]nc5c4cc3-c3ccccc3)cc2)CCC1	11.8 µM (active)	–
O=C(O)CSCC(=O)NC1CCSC1=O (stereo not given)	–	-6.62% (inactive)
O=c1cc(O)c(Cl)c[nH]1	–	10.3% (inactive)
COc1nc(N)nc2c1ncn2[C@@H]1O[C@H](CO)[C@@H](O)[C@@H]1O	–	4.43% (inactive)
CCCN[C@H]1CCc2nc(N)sc2C1	–	-5.22% (inactive)
CN(C)CCc1c[nH]c2ccc(CS(=O)(=O)N3CCCC3)cc12	–	1.18% (inactive)
O=C(N[C@H](CO)[C@H](O)c1ccc([N+](=O)[O-])cc1)C(Cl)Cl	–	-4.26% (inactive) and -6.91% (inactive)
Cc1ccnc2c1NC(=O)c1cccnc1N2C1CC1	–	21.9% (inactive)
COc1cc(NS(=O)(=O)c2ccc(N)cc2)nc(OC)n1	–	22.6% (inactive)
CN(C)c1ccc(C(=C2C=CC(=[N+](C)C)C=C2)c2ccc(N(C)C)cc2)cc1	7.08 µM (active)	–
CO[C@@]12[C@H](COC(N)=O)C3=C(C(=O)C(C)=C(N)C3=O)N1C[C@@H]1N[C@@H]12	–	-9.88% (inactive)
O=P(O)(O)C(O)(Cc1cccnc1)P(=O)(O)O	–	8.36% (inactive)
CC(C)Cn1cnc2c(N)nc3ccccc3c21	–	-6.2% (inactive)
C[C@@H]1C[C@H]2[C@@H]3CCC4=CC(=O)C=C[C@]4(C)[C@@]3(Cl)[C@@H](O)C[C@]2(C)[C@@]1(OC(=O)c1ccco1)C(=O)CCl	–	3.64% (inactive)
CC(C)C1CCC(C(=O)N[C@H](Cc2ccccc2)C(=O)O)CC1 (stereo not given in full)	–	6.84% (inactive)
CCCOc1ccc(C(=O)OCCN(CC)CC)cc1N	–	14.8% (inactive)
C#CCN[C@@H]1CCc2ccccc21	–	-0.979% (inactive)
N[C@@H](C(=O)N[C@@H]1C(=O)N2C(C(=O)O)=C(Cl)CS[C@H]12)c1ccccc1	–	19.9% (inactive)
COc1cccc(N(C)C(=S)Oc2ccc3c(c2)CCCC3)n1	–	-0.766% (inactive)
CC(C(=O)O)c1ccc2c(c1)CC(=O)c1ccccc1S2 (stereo not given)	–	43% (inactive)
